Data taken from ChEMBL document CHEMBL4513216, “Probing the Open Global Health Chemical Diversity Library for Multistage-Active Starting Points for Next-Generation Antimalarials” (ACS Infect Dis, 2020).
Hit rate of the full screen: of about 69,000 compounds, about 8,600 (12%) showed an effect of 50% or more. For the sample, strong results were picked, then their nearest neighbours and some compounds at random.

system: Plasmodium berghei; assay: Screen against P. berghei liver stage (PbLuc), transformed with Luciferase, at 10uM; type: functional, HepG2; conditions: tested at 10 uM

SMILES | INHIBITION [%]
CCOc1ccnc(N2CCN(C(=O)CCc3ccncc3)CC2)n1 | -17
Fc1cccc2ncnc(NCC3(N4CCOCC4)CCSC3)c12 (centres undefined) | 91.1
CN1CCCc2cc(NC(=O)N3CCOC(C(N)=O)C3)ccc21 (centres undefined) | 68.5
NC(=O)NCCC(=O)N1CCC(c2cc(Cc3ccccc3)n[nH]2)CC1 | -5.22
Cc1cccc(C(=O)N2C[C@@H]3COC[C@@H](CC(=O)N4CCCC4)[C@@H]3C2)n1 | -69.3
O=C(C1CCOCC1)N1C[C@@H]2[C@@H](C1)OCC(=O)N2Cc1ccncc1 | -46.5
O=C(Cc1csc(-c2ccsc2)n1)N1CCN(c2cnccn2)CC1 | -40.2
CN1CCN(CCCNC(=O)CCc2nc3cc(Br)cnc3[nH]2)CC1 | 38.9
Cn1cc(C2CCCN2CCCn2c(=O)oc3ccccc32)cn1 (centres undefined) | 1.84
O=C(NC[C@]12COC[C@H]1CN(Cc1ccncc1)C2)c1ccco1 | 18.2
COc1ccc(-c2c[nH]c(C3CC(=O)N(CC(C)C)C3)n2)cc1 (centres undefined) | -15
COc1ccc(C(=O)CCC(=O)NCc2c(C)noc2C)cc1F | 64.1
Cc1ccc(S(=O)(=O)N2CCC(Oc3ccccn3)CC2)c(C)c1 | 78.2
Cc1cc(C(=O)NS(=O)(=O)Cc2ccon2)c(C)n1C(C)C | 56.1
c1cncc(CCc2nc(C3CC3)nn2-c2ccc3c(c2)OCCO3)c1 | 50.1
Cc1nn(C)c(C)c1C1CCCN1C(=O)Cc1cn2ccsc2n1 (centres undefined) | 21.1
CC(C)(C)c1n[nH]c(C2CN(C(=O)c3cc(Cl)c[nH]3)CCO2)n1 (centres undefined) | 19.7
Cc1nc(CNC(=O)NC2CCN(c3cccc(Cl)c3)C2)no1 (centres undefined) | 56.3
CCn1ncc(-c2cc(C(F)F)n3nc(CCC(=O)O)nc3n2)c1C | 20.4
CC(=O)N1CCC2(CC1)CCN(C(=O)c1cccc(C(F)(F)F)c1)C2 | 55.5
Cc1oc(C(=O)O)cc1S(=O)(=O)Nc1cccc(Cl)c1F | -46.2
c1cncc(COC[C@@H]2CCC[C@]23CNCCO3)c1 | 22.2
CN1CCOC(CNC(=O)Cc2coc(-c3ccccc3)n2)C1 (centres undefined) | -33.9
CCN1CCOCC2(CCCN(C(=O)c3conc3C)C2)C1 (centres undefined) | 12.4
OC1(CN2CCC(Oc3cccc(C(F)(F)F)c3)CC2)CNCCOC1 (centres undefined) | 37.1
CCN1CCn2c(C)cnc2C12CCN(C(=O)Cc1ccccc1)CC2 | 30.9
Cc1cccc(CNC(=O)CNc2cc(CO)ccc2Cl)c1 | 14.2

SMILES | INHIBITION [%]
Cc1nc(N2CCCC2)nc2c1CCN(C(=O)C1CCCCC1)CC2 | -42.8
O=c1ccc2c(n1CCN1CCCC1)CCN(c1ncccn1)CC2 | 29.5
Cc1nnc(CN(C)CCc2nc(-c3cccc(Cl)c3)no2)n1C | 34.5
Cc1ccc(-c2nc(CC(=O)NCC(C)N3CCOCC3)cs2)o1 (centres undefined) | 67.5
CO[C@H]1CCN(Cc2nccs2)C[C@@H]1Cc1ccccc1 | 69.5
Cc1csc(CNC(=O)Nc2ccc3c(c2)OCO3)n1 | -51.9
O=C1NCCN1C1CCN(Cc2nc(-c3ccc(F)cc3)no2)CC1 | 93.6
Cc1csc(CN2C[C@H](NC(=O)C3CCOCC3)[C@@H](C(C)C)C2)n1 | 42.5
CO[C@@H]1CC[C@H]2[C@H]1OCCN2C(=O)C1CCOCC1 | 33
CC(C)c1noc(C(C)S(=O)(=O)Cc2nc(C3CC3)no2)n1 (centres undefined) | 70
CS(=O)(=O)CCN(CCc1cccc(F)c1)C1CC1 | 30.9
CCn1nc(C)c(CN(CCCN(C)C)Cc2ccccn2)c1C | -37.4
CCOc1ccccc1C(CC(=O)Nc1ncc(C)s1)NC(C)=O (centres undefined) | 39.3
CCOc1ncccc1NC(=O)N1CCC(n2cncn2)CC1 | -2.98
Nc1nnc(SCC(=O)NCC(O)c2ccccc2)s1 (centres undefined) | -17.2
COCc1nc2ncc3c(=O)n(-c4ccc(OC)cc4)ccc3n2n1 | 15
O=S(=O)(Cc1ccccc1)c1nnc(N2CCOCC2)s1 | 0
Cc1ccccc1C(=O)NCc1ccnc(N(C)C)c1 | 24
O=C(Cc1ccsc1)N1CCC(c2n[nH]c3nccnc23)CC1 | -0.902
O=C(N1CCC2(CC1)[C@H](O)C[C@@H]2O)C1(c2ccccc2F)CC1 | 25.9
c1coc(CN2C[C@@H]3CN(Cc4ccoc4)CCO[C@@H]3C2)c1 | 24.6
CNC(=O)C1CN(c2ccnc(C)n2)CCN(C2CCOCC2)C1 (centres undefined) | 23
Cc1ccc(C(=O)N2CCC3(CC(N(C)c4ccncn4)C3)C2)cn1 (centres undefined) | 41.2
CC(C)(C)n1cc(CNC2CCN(C(=O)c3ccoc3)CC2)cn1 | 1.75
CCOc1ccc(CN2CCC(c3nc(C)cc(C)n3)C2)cc1CO (centres undefined) | 44.05
CN(C)c1cc(C2CCN(C(=O)c3cnn(C)c3)CC2)ccn1 | 26.4
Cc1cc(C)n(-c2cncc(NCCNC(=O)C3CCCC3)n2)n1 | 45.2
